Among the data in PubChem BioAssay AID504329 (Southern Research Specialized Biocontainment Screening …, 2011) are inhibition values, retold here.

Hit rate of the full screen: of about 340,000 compounds, about 1,000 (0.29%) were called active. The list is a sample of the results. Potency and affinity values are given separately. Unmarked numbers belong to inactive results. Rule as the data show it: inconclusive = inhibition above about 27% without an active follow-up result; inactive = below that.

The assay in a line: NS1A inhibition, H1N1 influenza, cell based functional assay (AID 504329). The conditions noted are these: percent inhibition, at 12.5 µM, active compounds read high.
With `CCOc1ccccc1N(C(=O)c1snc(C(N)=O)c1N)C(C(=O)NCc1ccccc1)c1ccc(O)cc1` (configuration not stated), the inhibition was 11.4%.

For `CCOc1cc(/C=N/NC(=O)c2cccc([N+](=O)[O-])c2)ccc1OS(=O)(=O)c1ccccc1`, the inhibition is -5.88%.

On to `OCCC1CN(C2CSCCSC2)CCN1Cc1ccccc1` (configuration not stated), for which the inhibition is -6.56%.

On to `CN1CCN(c2ccc(CNS(=O)(=O)c3ccc(F)cc3Cl)cc2)CC1`, for which the inhibition is -10.3%.

Take `Cc1nc(SCC(=O)NCc2ccccc2)c2c(=O)n(C)c(=O)n(C)c2n1`: the inhibition was -13.1%.

Take `COc1ccc(C(=O)N/N=C/c2c(CO)cnc(C)c2O)cc1`: the inhibition is 21.8%.

Take `COc1ccccc1NS(=O)(=O)c1cccc(C(=O)N/N=C/c2c(CO)cnc(C)c2O)c1`: the inhibition was 17.7%.

Take `Cc1ncc(CO)c(/C=N/NC(=O)c2ccoc2C)c1O`: the inhibition is 7.34%.

As to `Cc1ncc(CO)c(/C=N/NC(=O)c2ccc(O)cc2)c1O`, the inhibition is 15.5%.

Consider `O=C(N/N=C/c1ccccn1)c1cccc(S(=O)(=O)N2CCCC2)c1`, for which the inhibition was -3%.

As to `Cc1ncc(CO)c(/C=N/NC(=O)c2ccccc2Br)c1O`, the inhibition was 18.5%.

As for `CC(C)C(NC(=O)C1CC(=O)N(Cc2ccccc2)C1)c1nc2ccccc2[nH]1` (configuration not stated), the inhibition was -13.6%.

For `O=C(c1cc2ccccc2c(=O)o1)N1CCCCCC1`, the inhibition is -12.3%.

Regarding `Cc1cc(N2CCOCC2)ccc1/C=C1\NC(=O)N(Cc2ccccc2F)C1=O`, the inhibition was -4.62%.

As for `CC(=O)Nc1nc(CCl)cs1`, the inhibition was -0.43%.

Consider `Cn1c(O)c(N=Nc2ccc(F)cc2)c2ccccc21`, for which the inhibition is -0.89%.

Regarding `NS(=O)(=O)c1ccc(N=Nc2c(O)c(C(=O)O)cc3ccccc23)cc1`, the inhibition is 14%.

`Oc1[nH]c2ccccc2c1N=Nc1ccccc1F`: the inhibition was -4.52%.

Take `Oc1ccc(N=Nc2ccc3ccccc3c2)cc1`: the inhibition is 3.88%.

Turning to `O=C(O)c1cc(N=Nc2c(O)ccc3ccccc23)cc(C(=O)O)c1`, the inhibition is 13.6%.

On to `O=C(O)c1cc2ccccc2c(N=Nc2cccnc2)c1O`, for which the inhibition was 16.2%.

As to `NS(=O)(=O)c1ccc(N=Nc2c(O)ccc3ccccc23)cc1`, the inhibition was 7.02%.

Turning to `O=S(=O)(O)c1cccc(N=Nc2c(O)ccc3ccccc23)c1`, the inhibition is 22.8%.

Regarding `Cc1ccccc1C(=O)N=c1sccn1C`, the inhibition was -5.97%.

Consider `O=C(NC1CCCCC1)c1c(O)nc2sccn2c1=O`, for which the inhibition was 0.11%.

Consider `O=C(COc1ccccc1Cl)Nc1ccccc1C(=O)Nc1cccc(C(=O)O)c1`, for which the inhibition is 1.12%.

Take `COc1ccc(-c2cc(C(=O)Nc3cccc(S(=O)(=O)NCc4ccco4)c3)c3ccccc3n2)cc1OC`: the inhibition is -2.45%.

In the case of `COc1ccccc1C(=O)N/C(=C\c1ccc(Br)cc1)C(=O)NCCO`, the inhibition was -1.68%.

In the case of `COC(=O)N/N=C(\C)c1ccc(C)c([N+](=O)[O-])c1`, the inhibition is 2.68%.

For `CCC(CC)C(=O)Nc1nnc(S(=O)(=O)Nc2ccccc2C)s1`, the inhibition is -5.98%.

Consider `O=C(COc1ccccc1)NCC(=O)N/N=C/c1ccco1`, for which the inhibition was 8.38%.

On to `O=C(Nc1ccccc1N1CCOCC1)c1cccc(Oc2ccccc2)c1`, for which the inhibition was 5.8%.

Turning to `Oc1[nH]c2ccccc2c1N=Nc1ccccn1`, the inhibition was -23.1%.

Take `CCCCn1c(O)c(N=Nc2ccccn2)c2ccccc21`: the inhibition is -1.48%.

In the case of `CN(C)S(=O)(=O)c1ccc(Cl)c(C(=O)NNC(=O)Cc2nc3ccccc3n2C)c1`, the inhibition is -3.93%.

Turning to `CCOc1ccc(N2C(=O)c3ccccc3C2=O)cc1`, the inhibition was 5.19%.

Take `Cc1cc(C)nc(NS(=O)(=O)c2ccc(N3C(=O)c4ccccc4C3=O)cc2)n1`: the inhibition is -5.14%.

As for `CCO/C=C1\C(=O)N(c2ccccc2)C(=O)c2ccccc21`, the inhibition is 4.03%.

Turning to `CCO/C=C1/C(=O)N(c2ccc(OC)cc2)C(=O)c2ccccc21`, the inhibition was 1.21%.

On to `Cc1[nH]c2ccccc2c1C(=O)C(=O)N1CCCc2ccccc21`, for which the inhibition was -5.75%.

`Nc1ccc(N(CCO)CCO)cc1`: the inhibition was 11.7%.

Consider `Cc1cc(N(CCO)CCO)ccc1C(c1ccc(N(CCO)CCO)cc1C)c1ccccc1Cl`, for which the inhibition is 19.6%.

As to `O=C1CCC(C(=O)N2CCSCC2)CN1CCc1ccccc1` (configuration not stated), the inhibition was 5.31%.

`CCOC(=O)C1=C(Cc2ccc(F)cc2)C(=O)c2ccccc2C1=O`: the inhibition was 19.2%.

For `CCOC(=O)C1=C(Cc2ccc(Cl)cc2)C(=O)c2ccccc2C1=O`, the inhibition is 21.1%.

With `N#Cc1c(N)nc2c(c1-c1ccc(F)cc1)CCC2`, the inhibition is 0.84%.

With `C[C@H](C(=O)NCc1ccccc1)C(=O)c1ccccc1`, the inhibition is 8.83%.

With `COc1ccc(-c2csc(N(CCc3ccc(OC)c(OC)c3)C(=O)COc3ccccc3)n2)cc1`, the inhibition was 1.44%.

As to `CC(C)CCn1nnnc1C(c1ccc(F)cc1)N1CCC(C(N)=O)CC1` (configuration not stated), the inhibition is -2.77%.

In the case of `CC(=O)c1ccc(-c2ccccc2)cc1`, the inhibition is 7.71%.

Turning to `O=C(NCc1cccs1)C1CCN(c2nccs2)CC1`, the inhibition was 5.59%.

With `COc1cc(/C=N/NC(=S)Nc2cccc(C(=O)O)c2)cc(OC)c1OC`, the inhibition was -7.56%.

Take `O=C(N/N=C/c1ccccc1)c1cc[n+]([O-])cc1`: the inhibition was -4.01%.

As for `COc1ccc(/C=N\NC(=O)C2=NNC(=O)C2C)cc1` (configuration not stated), the inhibition was 3.13%.

In the case of `COc1cc(OC)c([N+](=O)[O-])cc1/C=N/NC(=O)c1ccncc1`, the inhibition is 1.29%.

As to `COc1cc(/C=N/NC(=O)c2ccncc2)c([N+](=O)[O-])cc1OC`, the inhibition is -2.25%.

`COc1cc(/C=N/NC(=O)C2=NNC(=O)C2C)ccc1O` (configuration not stated): the inhibition is -32.2%.

Turning to `COc1cc(/C=N/NC(=S)Nc2cccc(C(=O)O)c2)ccc1O`, the inhibition was -4%.

For the compound `O=C(N/N=C/c1ccc(Br)cc1)c1cc[n+]([O-])cc1`, the inhibition was 6.04%.

Regarding `CC(NC(=O)c1ccc(NC(=O)CC2SC(N3CCCC3)=NC2=O)cc1)c1ccccc1` (configuration not stated), the inhibition is -7.82%.

As for `O=S(=O)(c1ccc(S(=O)(=O)N2CCOCC2)cc1)N1CCCC1`, the inhibition was 4.18%.

Take `CCCCC(=O)N(c1ccc(C(=O)O)cc1)c1nc(-c2ccc(Cl)cc2)c(CC)s1`: the inhibition is -4.2%.

Consider `O=C(NC1CCCCC1)C1CC(=O)N(Cc2ccccc2)C1` (configuration not stated), for which the inhibition is -1.57%.

`C[N+](C)(C)C(Cc1ccccc1)C(=O)[O-]` (configuration not stated): the inhibition was -4.58%.

For `COc1cccc(/C=N/NC(=O)C[n+]2ccccc2)c1OC`, the inhibition is 0.86%.

Consider `COc1cc(OC)c(OC)cc1/C=N/NC(=O)C[n+]1ccccc1`, for which the inhibition was -11.7%.

Regarding `CCOc1cc(Br)cc(/C=N/NC(=O)c2cccnc2)c1O`, the inhibition was 15.9%.

As to `O=C(O)c1cccc(NC(=S)N/N=C/c2cccc(O)c2)c1`, the inhibition was 2.28%.

In the case of `COc1ccccc1/C=N/NC(=O)C(=O)NCc1cccnc1`, the inhibition is -1.04%.

`CCOc1cc(/C=N/NC(=O)c2cccnc2)ccc1O`: the inhibition was 11.3%.

Take `COc1cccc(/C=N/NC(=O)C(=O)NCc2cccnc2)c1OC`: the inhibition is -5.14%.

`O=C(O)c1cccc(NC(=S)N/N=C/c2cccnc2)c1`: the inhibition was 4.47%.

Consider `CCOc1ccc(NS(=O)(=O)c2cccc(C(=O)NCC3(N(C)C)CCCCC3)c2)cc1`, for which the inhibition was 0.36%.

As for `Cc1cc2nc(-c3ccc[nH]c3=O)n(Cc3ccc(F)cc3)c2cc1C`, the inhibition was 1.86%.

`COc1cccc(CNC(=O)COC(=O)C23CC4CC(CC(Cl)(C4)C2)C3)c1`: the inhibition is -9.8%.

Turning to `O=C(CN(Cc1ccccc1Cl)C(=O)c1ccc(CN2CCOCC2)o1)NCc1ccccc1`, the inhibition was 1.95%.

Regarding `O=c1c2ccccc2nc(SCCN2CCCCC2)n1CCc1ccccc1`, the inhibition is 6.75%.

For `CC/C(C)=N/N1C(=O)c2ccccc2NC1(C)CC` (configuration not stated), the inhibition is 5.09%.

Turning to `O=C(CCc1c[nH]c2ccccc12)NCC1CCCO1` (configuration not stated), the inhibition was -2.9%.

Consider `O=C(Cn1c(-c2ccccc2)noc1=O)Nc1ccc(S(=O)(=O)N2CCOCC2)cc1`, for which the inhibition was 2.21%.

For the compound `Cc1nonc1C(=O)N/N=C/c1ccc(O)c(O)c1`, the inhibition is -5.97%.

`O=C(N/N=C/c1ccc(O)cc1)c1ccncc1`: the inhibition was -6.99%.

For the compound `O=C(N/N=C/c1ccccc1C(=O)O)c1ccncc1`, the inhibition was -0.84%.

As to `COc1cccc(/C=N/NC(=O)CNC(=O)c2ccncc2)c1O`, the inhibition was 10.4%.

On to `O=C(N/N=C/c1ccccc1Cl)c1ccncc1`, for which the inhibition is 2.1%.

Regarding `O=C(CNC(=O)c1ccncc1)N/N=C/c1ccc(O)cc1O`, the inhibition is 9.53%.

Take `COc1ccccc1C=NNC(=O)c1ccncc1`: the inhibition was -14.4%.

On to `Cc1nonc1C(=O)N/N=C/c1cccc(O)c1`, for which the inhibition was -4.77%.

For the compound `CC(NC(=O)COC(=O)/C=C/c1ccco1)c1ccccc1` (configuration not stated), the inhibition is -3.74%.

For `CCOC(=O)c1ccccc1NC(=O)CSc1nc(N)cc(=O)[nH]1`, the inhibition is -7.55%.

Consider `CN(C)C(=O)c1ccc(NC(=O)COc2cccc(Oc3ccccc3)c2)cc1`, for which the inhibition is -4.79%.

Consider `CC(C)CCC(C(=O)O)C(C)CC(=O)NC1CCCCC1` (configuration not stated), for which the inhibition is 4.04%.

With `CCC(C)[C@H](NC(=O)N1CC(=O)Nc2ccccc21)C(=O)N1CCC(C(=O)O)CC1` (some centres not stated), the inhibition is 1.95%.

Regarding `Cc1cccc(N(C(=O)CNC(=O)c2ccco2)C(C(=O)NC2CCCC2)c2ccncc2)c1C` (configuration not stated), the inhibition is 6.68%.

With `CCCn1cc(CN2CCC(n3nccc3NC(=O)CCOc3ccccc3)CC2)c(C)n1`, the inhibition is 3.28%.

`CN1CCN(c2ccc(S(=O)(=O)N3CCCCC3)cn2)CC1`: the inhibition is -0.41%.

As for `O=C(COC(=O)c1cc([N+](=O)[O-])ccc1N1CCOCC1)Nc1ccc(Cl)cc1`, the inhibition is -5.7%.

A word on the inhibition: it is the change of the read-out against control, counted positive when it falls.
